From ChEMBL document CHEMBL3988442, “University of Dundee, Small-Polar-MMV Screening Library” (2021)
For some assays here: Entries with a potency or affinity are not part of this list.

Legend:
Set-up in all cases: scale not given: direction of the effect not stated beside the values
[1] = biological target: Protein translocase subunit SecA (Escherichia coli (strain K12)) (UniProt P10408); experiment: Assay to Identify E. coli SecA ATPase Inhibitors; assay type: functional; settings: 30 µM
[2] = biological target: T1, Ubiquitin-activating enzyme e1, putative (Leishmania donovani (strain BPK282A1)) (UniProt E9BSI1); experiment: Leishmania donovani Ubiquitin Activating Enzyme (LdE1); assay type: functional; settings: 30 µM
T1 sequence (whole entry): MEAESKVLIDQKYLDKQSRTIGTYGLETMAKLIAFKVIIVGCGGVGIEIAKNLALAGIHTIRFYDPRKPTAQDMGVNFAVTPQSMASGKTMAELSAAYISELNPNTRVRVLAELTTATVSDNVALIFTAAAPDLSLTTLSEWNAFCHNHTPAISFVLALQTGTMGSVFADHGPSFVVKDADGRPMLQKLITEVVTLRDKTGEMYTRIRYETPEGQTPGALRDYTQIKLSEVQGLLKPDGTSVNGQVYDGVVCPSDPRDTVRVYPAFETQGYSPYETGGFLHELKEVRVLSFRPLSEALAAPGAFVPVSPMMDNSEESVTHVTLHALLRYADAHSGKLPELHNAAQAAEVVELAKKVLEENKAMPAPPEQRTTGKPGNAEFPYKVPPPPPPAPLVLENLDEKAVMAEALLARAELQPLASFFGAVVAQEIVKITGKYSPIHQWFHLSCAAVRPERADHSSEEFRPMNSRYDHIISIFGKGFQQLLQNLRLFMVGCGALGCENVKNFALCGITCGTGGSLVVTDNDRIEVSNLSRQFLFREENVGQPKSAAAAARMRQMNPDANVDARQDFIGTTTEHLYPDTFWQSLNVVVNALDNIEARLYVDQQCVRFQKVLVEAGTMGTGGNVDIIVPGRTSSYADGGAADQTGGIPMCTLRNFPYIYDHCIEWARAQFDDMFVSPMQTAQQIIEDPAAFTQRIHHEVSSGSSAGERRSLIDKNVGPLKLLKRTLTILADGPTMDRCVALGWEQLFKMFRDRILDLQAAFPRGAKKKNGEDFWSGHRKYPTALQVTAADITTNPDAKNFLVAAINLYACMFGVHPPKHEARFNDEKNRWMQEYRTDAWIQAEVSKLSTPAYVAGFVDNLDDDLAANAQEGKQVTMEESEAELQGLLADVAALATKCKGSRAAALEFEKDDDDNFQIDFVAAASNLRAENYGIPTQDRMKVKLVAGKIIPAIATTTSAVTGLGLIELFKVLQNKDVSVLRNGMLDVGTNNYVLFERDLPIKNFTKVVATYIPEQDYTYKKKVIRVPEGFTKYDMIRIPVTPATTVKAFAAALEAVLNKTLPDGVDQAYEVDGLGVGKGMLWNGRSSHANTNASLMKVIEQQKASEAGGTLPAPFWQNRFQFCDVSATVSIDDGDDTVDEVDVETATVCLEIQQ

[3] = biological target: AMP-activated protein kinase, AMPK (Homo sapiens) (UniProt P54646+O43741+P54619+Q9UGJ0+Q9Y478+Q13131+Q9UGI9); experiment: AMP-dependent Kinase enzyme assay. An in vitro enzyme assay that detects ADP turnover that is directly proportional to AMPK activity. This uses naive AMPK that is activated during the assay with MK-8722; assay type: functional; settings: 30 µM
[4] = biological target: Sialic acid-binding Ig-like lectin 9 (Homo sapiens) (UniProt Q9Y336); experiment: Hs-Siglec9 ALPHAscreen SOP 20170721; settings: 10 µM
[5] = system: Trypanosoma cruzi; experiment: Trypanosoma cruzi phosphomannomutase and mannose-1-phosphate guanylyltransferase assay; assay type: functional; settings: 10 µM
[6] = biological target: T2, Arginase-2, mitochondrial (Homo sapiens) (UniProt P78540); experiment: in vitro enzyme assay to detect the production of urea directly proportional to the activity of Arginase II; assay type: functional; settings: 33.3 µM; note: in the data most compounds retested in dose-response had high values
T2 sequence (whole entry): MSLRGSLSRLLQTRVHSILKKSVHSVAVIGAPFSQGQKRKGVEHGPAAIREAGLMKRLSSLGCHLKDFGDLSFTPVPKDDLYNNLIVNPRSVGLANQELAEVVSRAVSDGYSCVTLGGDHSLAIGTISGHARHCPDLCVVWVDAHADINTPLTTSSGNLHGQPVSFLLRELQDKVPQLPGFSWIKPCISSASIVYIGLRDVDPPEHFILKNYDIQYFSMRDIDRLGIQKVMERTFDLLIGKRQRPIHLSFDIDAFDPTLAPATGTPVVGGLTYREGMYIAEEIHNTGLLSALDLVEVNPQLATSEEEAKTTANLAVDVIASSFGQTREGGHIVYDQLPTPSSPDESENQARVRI

[7] = biological target: T3, Proteasome subunit beta (Trypanosoma cruzi) (UniProt O96673); experiment: Trypanosoma cruzi proteasome chymotrypsin-like activity (TcProtChymo) assay.; note: in the data most compounds retested in dose-response had high values; assay type: functional; settings: 9.37 µM
T3 sequence (whole entry): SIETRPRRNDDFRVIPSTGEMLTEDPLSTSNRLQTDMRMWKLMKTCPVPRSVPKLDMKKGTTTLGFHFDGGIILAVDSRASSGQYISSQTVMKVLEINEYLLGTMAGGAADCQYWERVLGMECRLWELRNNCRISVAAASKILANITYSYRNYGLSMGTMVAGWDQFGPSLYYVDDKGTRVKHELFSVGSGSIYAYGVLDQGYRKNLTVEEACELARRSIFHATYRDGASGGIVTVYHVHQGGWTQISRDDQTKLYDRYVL

[8] = species on record: Homo sapiens; experiment: To identify inhibition of the IFN signalling (Jak-Stat) pathway via expression of an eGFP reporter gene under the control of an IFN-stimulated response element (ISRE) containing MxA promoter.; assay type: functional; settings: 30 µM
[9] = biological target: T4, Tyrosyl-tRNA synthetase, putative (Trypanosoma cruzi (strain CL Brener)) (UniProt Q4DSP6); experiment: Trypanosoma cruzi tyrosyl tRNA synthetase (TcYRS) _High Tyrosine SOP; assay type: functional; settings: 30 µM; note: in the data most compounds retested in dose-response had high values
T4 sequence (whole entry): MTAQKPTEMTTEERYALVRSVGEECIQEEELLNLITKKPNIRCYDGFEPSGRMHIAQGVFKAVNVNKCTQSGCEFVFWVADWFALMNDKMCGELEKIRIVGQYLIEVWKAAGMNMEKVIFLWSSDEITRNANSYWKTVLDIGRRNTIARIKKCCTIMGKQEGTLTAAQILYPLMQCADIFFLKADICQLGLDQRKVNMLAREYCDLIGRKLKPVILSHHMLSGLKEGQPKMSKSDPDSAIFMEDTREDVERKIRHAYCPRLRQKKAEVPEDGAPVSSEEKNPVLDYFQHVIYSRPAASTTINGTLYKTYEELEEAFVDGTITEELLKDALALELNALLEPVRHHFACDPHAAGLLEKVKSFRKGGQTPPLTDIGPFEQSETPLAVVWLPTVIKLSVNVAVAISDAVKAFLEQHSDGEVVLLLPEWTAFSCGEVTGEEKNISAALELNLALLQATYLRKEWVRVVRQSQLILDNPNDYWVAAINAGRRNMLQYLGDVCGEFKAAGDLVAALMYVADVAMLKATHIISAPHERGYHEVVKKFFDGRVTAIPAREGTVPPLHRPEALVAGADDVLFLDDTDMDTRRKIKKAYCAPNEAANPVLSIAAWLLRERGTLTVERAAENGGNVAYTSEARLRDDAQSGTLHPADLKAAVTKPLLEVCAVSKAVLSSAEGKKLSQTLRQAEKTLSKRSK

[10] = biological target: T4, Tyrosyl-tRNA synthetase, putative (Trypanosoma cruzi (strain CL Brener)); experiment: Trypanosoma cruzi tyrosyl tRNA synthetase (TcYRS) SOP; assay type: functional; settings: 30 µM
[11] = biological target: Chromo domain-containing protein 1 (Saccharomyces cerevisiae (strain ATCC 204508 / S288c) (Baker's yeast)) (UniProt P32657); experiment: ScCHD-1 Enzyme Inhibition Assay; assay type: functional; settings: 30 µM; note: in the data most compounds retested in dose-response had high values
Sequence of Chromo domain-containing protein 1 (Saccharomyces cerevisiae (strain ATCC 204508 / S288c) (Baker's yeast)) (P32657 whole entry, the tested form may be a part): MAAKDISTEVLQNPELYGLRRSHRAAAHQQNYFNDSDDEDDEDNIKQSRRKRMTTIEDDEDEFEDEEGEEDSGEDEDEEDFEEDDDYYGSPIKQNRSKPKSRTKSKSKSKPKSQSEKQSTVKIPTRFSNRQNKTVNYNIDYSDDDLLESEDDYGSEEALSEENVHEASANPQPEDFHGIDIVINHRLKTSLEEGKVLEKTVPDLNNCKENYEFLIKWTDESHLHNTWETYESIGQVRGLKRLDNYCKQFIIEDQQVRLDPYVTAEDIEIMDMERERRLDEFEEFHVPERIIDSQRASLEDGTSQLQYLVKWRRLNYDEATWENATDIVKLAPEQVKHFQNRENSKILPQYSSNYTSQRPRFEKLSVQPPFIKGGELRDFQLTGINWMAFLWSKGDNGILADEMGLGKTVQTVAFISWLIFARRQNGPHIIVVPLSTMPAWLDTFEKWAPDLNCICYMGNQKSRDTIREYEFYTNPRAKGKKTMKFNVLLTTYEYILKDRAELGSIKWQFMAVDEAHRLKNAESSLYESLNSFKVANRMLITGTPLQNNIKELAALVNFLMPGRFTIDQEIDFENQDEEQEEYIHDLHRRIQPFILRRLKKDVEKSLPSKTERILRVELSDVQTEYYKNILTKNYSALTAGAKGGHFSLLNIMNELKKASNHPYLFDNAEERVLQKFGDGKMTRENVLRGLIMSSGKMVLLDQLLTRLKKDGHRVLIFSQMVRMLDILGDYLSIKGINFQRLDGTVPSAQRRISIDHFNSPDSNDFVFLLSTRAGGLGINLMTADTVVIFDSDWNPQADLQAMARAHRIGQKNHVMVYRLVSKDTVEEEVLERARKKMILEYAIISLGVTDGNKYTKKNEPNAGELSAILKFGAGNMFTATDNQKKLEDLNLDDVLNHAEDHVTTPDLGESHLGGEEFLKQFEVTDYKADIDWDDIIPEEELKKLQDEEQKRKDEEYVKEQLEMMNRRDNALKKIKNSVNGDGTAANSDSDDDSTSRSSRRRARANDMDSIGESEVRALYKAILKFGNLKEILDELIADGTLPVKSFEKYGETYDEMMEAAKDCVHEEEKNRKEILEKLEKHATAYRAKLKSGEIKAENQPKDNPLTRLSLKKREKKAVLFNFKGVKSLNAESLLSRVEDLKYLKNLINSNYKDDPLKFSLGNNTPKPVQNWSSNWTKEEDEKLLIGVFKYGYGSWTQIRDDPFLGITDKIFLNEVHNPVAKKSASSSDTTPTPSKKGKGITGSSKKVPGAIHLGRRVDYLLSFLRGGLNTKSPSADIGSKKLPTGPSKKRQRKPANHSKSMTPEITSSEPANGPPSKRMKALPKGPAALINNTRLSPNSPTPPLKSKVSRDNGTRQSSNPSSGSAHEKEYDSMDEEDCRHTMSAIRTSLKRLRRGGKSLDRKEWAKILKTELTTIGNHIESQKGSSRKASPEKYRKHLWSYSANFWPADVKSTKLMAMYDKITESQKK

Sequence of Sialic acid-binding Ig-like lectin 9 (Homo sapiens) (Q9Y336 whole entry): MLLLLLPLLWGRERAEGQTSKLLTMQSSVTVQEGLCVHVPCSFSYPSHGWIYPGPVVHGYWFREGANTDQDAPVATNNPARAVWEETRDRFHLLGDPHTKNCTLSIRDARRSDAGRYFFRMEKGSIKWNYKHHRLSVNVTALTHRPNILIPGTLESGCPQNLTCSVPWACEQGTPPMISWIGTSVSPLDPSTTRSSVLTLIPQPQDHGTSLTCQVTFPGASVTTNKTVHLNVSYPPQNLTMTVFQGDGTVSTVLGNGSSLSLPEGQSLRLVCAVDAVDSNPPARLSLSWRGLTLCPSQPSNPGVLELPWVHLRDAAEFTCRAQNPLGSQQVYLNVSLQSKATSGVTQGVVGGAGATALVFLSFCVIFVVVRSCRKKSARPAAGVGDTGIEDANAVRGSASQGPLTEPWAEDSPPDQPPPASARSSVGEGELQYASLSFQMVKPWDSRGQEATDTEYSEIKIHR
Sequence of Protein translocase subunit SecA (Escherichia coli (strain K12)) (P10408 whole entry): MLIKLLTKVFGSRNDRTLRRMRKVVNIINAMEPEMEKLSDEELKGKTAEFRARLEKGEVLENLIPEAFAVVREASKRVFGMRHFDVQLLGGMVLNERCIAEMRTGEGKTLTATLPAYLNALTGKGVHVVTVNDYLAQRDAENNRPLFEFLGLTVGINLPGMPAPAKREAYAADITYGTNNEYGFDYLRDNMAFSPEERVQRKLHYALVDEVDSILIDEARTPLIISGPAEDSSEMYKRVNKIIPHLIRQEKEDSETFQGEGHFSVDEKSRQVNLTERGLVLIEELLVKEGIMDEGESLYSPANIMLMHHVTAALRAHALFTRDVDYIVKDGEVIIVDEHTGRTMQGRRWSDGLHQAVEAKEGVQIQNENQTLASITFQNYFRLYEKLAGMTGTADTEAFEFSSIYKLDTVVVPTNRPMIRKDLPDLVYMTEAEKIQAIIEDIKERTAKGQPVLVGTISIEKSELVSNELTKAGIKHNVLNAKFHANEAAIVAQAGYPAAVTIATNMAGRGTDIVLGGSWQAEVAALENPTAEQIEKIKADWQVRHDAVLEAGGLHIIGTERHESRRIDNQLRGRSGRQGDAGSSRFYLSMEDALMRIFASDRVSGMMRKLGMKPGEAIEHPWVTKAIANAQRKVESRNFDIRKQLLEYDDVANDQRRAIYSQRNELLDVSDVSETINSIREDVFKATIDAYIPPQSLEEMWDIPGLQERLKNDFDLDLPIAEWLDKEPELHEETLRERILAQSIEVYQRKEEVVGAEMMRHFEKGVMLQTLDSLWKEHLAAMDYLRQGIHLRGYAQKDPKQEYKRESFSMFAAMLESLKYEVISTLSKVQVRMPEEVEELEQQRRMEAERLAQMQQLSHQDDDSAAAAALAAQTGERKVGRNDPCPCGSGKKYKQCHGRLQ

Row | Compound | Percent Effect [1] | Percent Effect [2] | Percent Effect [3] | Percent Effect [4] | Percent Effect [5] | Percent Effect [6] | Percent Effect [7] | Percent Effect [8] | Percent Effect [9] | Percent Effect [10] | Percent Effect [11]
1 | CN1CCN(Cc2cscn2)CC(C(=O)N(C)C)C1 (stereo unspecified) | -6.29% | 18.7% | -6.4% | -0.543% | 5.91% | -3.03% | 3.44% | 5.65% | 8.51% | 14.1% | -4.45%
2 | COC(=O)C(c1cc(F)ccc1F)N(C)C(=O)c1cccnc1O (stereo unspecified) | -4.02% | 6.33% | 7.36% | -2.25% | -1.33% | 0.645% | 10.3% | -7.9% | 1.04% | 12.7% | -12.9%
3 | c1cnn(C2CN(Cc3nc(-c4ccsc4)no3)C2)c1 | -3.15% | -10.5% | -7.01% | 2.96% | 8.27% | 1.15% | 12.7% | -0.515% | 4.41% | 12.2% | -4.96%
4 | O=C(NCCC(=O)N1CCCC1)c1nn(-c2ccccc2F)cc1O | -10.5% | 10.8% | -8.26% | 24.5% | 8.82% | -0.554% | 8.08% | 17.9% | 5.94% | 15.8% | -11.4%
5 | O=C(CCn1ccccc1=O)Nc1ccc(F)c(Cl)c1 | -5.08% | 8.11% | -4.38% | 0.784% | -2.44% | 3.72% | 10.7% | -1.47% | 4.3% | 6.17% | -7.68%
6 | COc1cc(N2C[C@@H]3COC[C@]3(COc3cccnc3)C2)ncn1 | -4.12% | 16.2% | 3.02% | -8.65% | 5.38% | -2.87% | 18.4% | 21.1% | 2.16% | 12.8% | -1.83%
7 | O=C(NCC1CCS(=O)(=O)C1)c1sccc1-c1ccc(F)cc1 (stereo unspecified) | -4.74% | -54% | -1.29% | 24.1% | 8.5% | 4.71% | 13.3% | 4.09% | 4.3% | 18.5% | 0.115%
8 | COc1c(C2CCCN2CC(=O)Nc2nc(C)cs2)c(C)nn1C (stereo unspecified) | -0.196% | -5.41% | -8.37% | 10.3% | 4.74% | 1.29% | 5.03% | 5.63% | 4.95% | 6.1% | 0.0954%
9 | CCN1C[C@@H]2[C@@H](OC)CCN(S(=O)(=O)c3ccccc3)[C@@H]2C1 | -1.54% | 16% | 3.6% | -7.4% | -7.48% | 0.233% | 11.4% | -3.22% | 1.06% | 6.41% | -5.54%
10 | CN(Cc1ccsc1)C(=O)CS(=O)(=O)Cc1ccc(Cl)c(Cl)c1 | -1.27% | -5.2% | 10.5% | -5.21% | 7.15% | 0.21% | 15.6% | 7.44% | -13.3% | 0% | -13.1%
11 | Cn1ccnc1CC1CCCN(C(=O)Nc2cccn(C)c2=O)C1 (stereo unspecified) | -3.36% | 5.41% | -17.1% | 6.3% | 2.93% | 27.9% | 12.9% | 4.41% | 8.91% | 13.4% | -5.06%
12 | CCc1ccccc1NC(=O)N1CCn2cnc(COC)c2C1 | -3.57% | 8.11% | -9.76% | 17.5% | 5.38% | 15.1% | 0.601% | 17.8% | 5.38% | -1.24% | -5.57%
13 | CC(=O)c1cn(CC(=O)NC(C(=O)O)C(C)C)c2ccccc12 (stereo unspecified) | -5.18% | -2.67% | 1.25% | -4.07% | -3.99% | -1.04% | 8.72% | -13.9% | 1.64% | 1.24% | 3.17%
14 | Cc1nc(CC(=O)N2CCC[C@H]2c2nc(C(C)C)no2)cs1 | -6.79% | -1.39% | 0.72% | -1.32% | 1.26% | 3.09% | 7.19% | -13.6% | 3.16% | 5.13% | -0.504%
15 | c1cnc(-c2cnc(N3CCSCC3)nc2C2CC2)cn1 | -4.23% | 2.67% | 12.3% | 6.16% | -3.94% | -0.699% | 3.44% | 16% | 1.06% | 8.97% | -0.826%
16 | CCCS(=O)(=O)Nc1ccc2c(c1)OCC(C)(C)C(=O)N2C | -0.588% | 11% | -6.5% | 1.41% | -5.09% | -2.27% | 12.6% | 8.18% | 2.15% | 10% | -5.87%
